Screens from PubChem BioAssay.
JMJD2A Tudor – inhibitors of human JMJD2A Tudor domain; Potency, µM (doses to about 114 µM), inactives show at the top dose activity change, negative = inhibition, hits mostly inhibitors; 390,000 tested, 4.4% active; AlphaScreen JMJD2A-Tudor / H3K4me3 peptide binding; AID 504339; note: % is set by controls: 0 for no effect and ±100 for the full control effect; nearly all actives have a fitted effect of over 50% in size
GLS inh – inhibitors of human glutaminase (GLS); GLS enzymatic activity, qHTS titration; Potency, µM (doses to about 45.5 µM), without a hit: top-dose activity change, negative = inhibition, usual class: inhibitors; 410,000 tested, 0.21% active; AID 624170; note: % is set by controls: 0 for no effect and ±100 for the full control effect
Target sequence (O94925 whole entry, looked up): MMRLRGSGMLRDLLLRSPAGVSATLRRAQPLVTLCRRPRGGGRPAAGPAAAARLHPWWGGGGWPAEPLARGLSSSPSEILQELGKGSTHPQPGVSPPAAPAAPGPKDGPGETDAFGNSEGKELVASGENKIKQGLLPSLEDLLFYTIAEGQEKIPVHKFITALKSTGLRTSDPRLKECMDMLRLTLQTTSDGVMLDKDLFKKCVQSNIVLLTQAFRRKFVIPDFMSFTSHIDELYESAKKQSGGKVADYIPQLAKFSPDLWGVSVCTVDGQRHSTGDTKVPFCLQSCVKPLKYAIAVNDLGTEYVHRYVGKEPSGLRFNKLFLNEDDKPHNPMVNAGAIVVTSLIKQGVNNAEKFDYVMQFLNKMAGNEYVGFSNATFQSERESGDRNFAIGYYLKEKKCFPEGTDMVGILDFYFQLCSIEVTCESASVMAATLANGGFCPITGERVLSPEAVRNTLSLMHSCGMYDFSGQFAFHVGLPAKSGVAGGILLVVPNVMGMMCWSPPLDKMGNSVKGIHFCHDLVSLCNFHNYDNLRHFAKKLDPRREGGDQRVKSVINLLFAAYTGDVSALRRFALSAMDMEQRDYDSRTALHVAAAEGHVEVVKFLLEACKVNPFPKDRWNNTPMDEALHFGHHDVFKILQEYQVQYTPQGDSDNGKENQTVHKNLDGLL
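Assay buffer: 45 mM KH2PO4 pH 8.2, 0.02% Tween-20. hKGA acts on L-glutamine (1 mM solution added); product glutamate is reported by an oxidase/peroxidase Amplex Red coupling, with fluorescence taken at baseline and 30 min.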
HP1b chromo inh – inhibitors of HP1-beta chromodomain binding to methylated histone tails | P83916 | AlphaScreen HP1-beta / biotin-H3K9me3 peptide binding | Potency, µM (doses to about 114 µM), for inactives: at the highest dose activity change, negative = inhibition, actives largely listed as inhibitors | 390,000 tested, 0.56% active; note: nearly all actives have a fitted effect of over 70% in size
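Compound inhibition of the preformed complex between 50 nM HP1-beta and 50 nM biotinylated H3K9me3 peptide was read by AlphaScreen. Buffer was PBS pH 7.4 with 0.01% Tween-20. Incubations ran 30 min at room temperature, with 10 ug/mL donor/acceptor beads.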
G9a block – G9a (human) methyltransferase inhibition. Q96KQ7. Potency, µM (doses to about 102 µM), inactives show top-dose activity, negative = inhibition, actives largely listed as inhibitors. 350,000 tested, 8.8% active. AID 504332. G9a H3K9 monomethylation, AlphaScreen, 2 h; note: % is set by controls: 0 for no effect and ±100 for the full control effect; nearly all actives have a fitted effect of over 75% in size
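G9a (20 nM) preincubated 15 min RT with compounds, then 500 nM biotinylated H3K9 peptide and 20 uM SAM added; 2 h RT reaction. Monomethyl-H3K9 product detected by AlphaScreen with anti-H3K9me1 antibody, streptavidin donor and anti-rabbit IgG acceptor beads.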
BAZ2B block – BAZ2B (human) inhibition. Potency, µM (top dose mostly 114 µM), for the others: at the highest dose activity change, negative = inhibition, most hits filed as inhibitors. AlphaScreen BAZ2B-H3K14Ac peptide displacement. 360,000 tested, 4.4% active. Q9UIF8; note: % is set by controls: 0 for no effect and ±100 for the full control effect; nearly all actives have a fitted effect of over 60% in size
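Compounds, titrated to a top concentration of 110 uM, were incubated 30 min at room temperature with preformed BAZ2B/acetyl-K14 H3 peptide complex (50 nM each). Proximity signal was measured by AlphaScreen after 20 min with beads.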
An asterisk follows results filed as active; [ ] = dose if it differs, or a comment. An excerpt weighted towards active compounds, which were near 10% of everything screened. Calls come from the whole dose curve; as a rule, active = well fitted curve in the direction sought with a large enough effect; inconclusive = small, poorly fitted or top-dose-only effect, or another doubt; inactive = no such curve, though single readings can be large; an effect the other way counts as inactive or inconclusive. Potency is the fitted concentration of half-maximal effect.

What do the screens show for `COc1cc(/C=N/N(C)c2ccccc2)ccc1O`?
JMJD2A Tudor: 56µM*; GLS inh: 30%; HP1b chromo inh: inconclusive; G9a block: 14µM*; BAZ2B block: 45µM*

How did CCN1CCN(c2c(/C=C3\SC(=S)N(Cc4ccco4)C3=O)c(C)c(C#N)c(=O)n2C)CC1 do in these assays?
JMJD2A Tudor: inconclusive; GLS inh: -6%; HP1b chromo inh: -4%; G9a block: 22µM*; BAZ2B block: -26%

What do the screens show for `CN(C)c1ccc(/C=C2\Oc3ccc(C#Cc4cccc(N)c4)cc3C2=O)cc1`?
JMJD2A Tudor: -1%; GLS inh: 4%; HP1b chromo inh: 46%

Results for O=C(CS(=O)(=O)Cc1ccccc1)c1ccccc1 ?
GLS inh: 0%

Results for O=[N+]([O-])c1cc(S(=O)(=O)N2CCOCC2)ccc1N1CCNCC1 ?
JMJD2A Tudor: -21%; GLS inh: -4%; HP1b chromo inh: 8%; G9a block: 50µM*; BAZ2B block: -6%

How did Cc1cc(C(=O)NNC(=S)NC(=O)/C=C/c2ccccc2Cl)n[nH]1 do in these assays?
JMJD2A Tudor: 50µM*; GLS inh: 6%; HP1b chromo inh: -17%; G9a block: 28µM*; BAZ2B block: 22µM*

What do the screens show for `CCNC(=O)C(=O)N/N=C/c1cc([N+](=O)[O-])ccc1O`?
JMJD2A Tudor: 14µM*; GLS inh: -6%; HP1b chromo inh: 37%; G9a block: 9%; BAZ2B block: 8.9µM*

Results for Cc1ccc(S(=O)(=O)NC(C)C(=O)OCC(=O)N(C)c2ccccc2)cc1 (stereo unspecified) ?
JMJD2A Tudor: -2%; GLS inh: 0%; HP1b chromo inh: 37%; G9a block: 13%[12.7 µM]; BAZ2B block: 3%

How did CCCc1cc(=O)oc2cc(OCC(=O)Nc3ccc(S(N)(=O)=O)cc3)ccc12 do in these assays?
JMJD2A Tudor: -33%; GLS inh: -4%; HP1b chromo inh: -1%[57 µM]; BAZ2B block: 45µM*

How did COc1cc2c(cc1OC)C1=C(C#N)COCN1CC2 do in these assays?
JMJD2A Tudor: -2%[11.4 µM]; GLS inh: 4%; HP1b chromo inh: -6%; G9a block: 14µM*; BAZ2B block: inconclusive

Results for COC(=O)N1CC=CC1(C)C(=O)NCc1cc(F)cc(C(F)(F)F)c1 (stereo unspecified) ?
JMJD2A Tudor: -4%; GLS inh: -5%; HP1b chromo inh: 44%; G9a block: 10%; BAZ2B block: 3%

How did N#CC1=C(N)C(C#N)(C#N)C(c2ccc[nH]2)C2CCCC=C12 (stereo unspecified) do in these assays?
JMJD2A Tudor: -31%; GLS inh: 11%; HP1b chromo inh: 7%; G9a block: 35µM*; BAZ2B block: -14%

What do the screens show for `CCOC(=O)C1=C(c2ccccc2)NC(=O)NC1c1ccc(OC)c(OC)c1` (stereo unspecified)?
JMJD2A Tudor: 1%; GLS inh: -5%; HP1b chromo inh: 41%; G9a block: 13%; BAZ2B block: -14%

How did Cc1cc(-c2ccccc2)c(C#N)c(=S)[nH]1 do in these assays?
JMJD2A Tudor: 6.3µM*; GLS inh: -6%; HP1b chromo inh: 79µM*; G9a block: 1.3µM*; BAZ2B block: -9%

How did Cc1ccc(CNC(=O)C2CC(c3cccc([N+](=O)[O-])c3)=NO2)o1 (stereo unspecified) do in these assays?
JMJD2A Tudor: -30%; GLS inh: 6%; HP1b chromo inh: 10%; G9a block: 4%[59 µM]; BAZ2B block: -37%

What do the screens show for `CC(=O)NCCNc1nc2cc(-c3cscc3C)sc2c(=O)n1C`?
GLS inh: -14%

Results for CCOc1ccc(/C=N/NC(=O)c2cc(-c3ccco3)nc3ccccc23)cc1 ?
JMJD2A Tudor: -10%; GLS inh: -1%; HP1b chromo inh: 33%; G9a block: 14%[59 µM]; BAZ2B block: 8%

What do the screens show for `CCOC(=O)/C(=N\Nc1ccc(OC)cc1)c1csc(Nc2ccccc2)n1`?
JMJD2A Tudor: 40µM*; GLS inh: -1%; HP1b chromo inh: -20%; G9a block: -14%[12.7 µM]; BAZ2B block: inconclusive
